Measurements from paper PMC4336329 (PLoS ONE, 2015).
Among all 310,000 compounds or so, about 14,000 (4.5%) showed an effect of 50% or more. Effects have a minus sign here. This excerpt belongs to a sample that is enriched for strong results.

What follows are compounds tested against human ether-à-go-go-related gene (hERG) potassium channel (human, UniProt Q12809) (assay: primary screen, population patch clamp on CHO cells stably expressing hERG; higher = less effect of the substance).
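Note: peak tail current of the secondary pulse compared with the same well before compound.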

Sequence of human ether-à-go-go-related gene (hERG) potassium channel (Q12809 whole entry, looked up): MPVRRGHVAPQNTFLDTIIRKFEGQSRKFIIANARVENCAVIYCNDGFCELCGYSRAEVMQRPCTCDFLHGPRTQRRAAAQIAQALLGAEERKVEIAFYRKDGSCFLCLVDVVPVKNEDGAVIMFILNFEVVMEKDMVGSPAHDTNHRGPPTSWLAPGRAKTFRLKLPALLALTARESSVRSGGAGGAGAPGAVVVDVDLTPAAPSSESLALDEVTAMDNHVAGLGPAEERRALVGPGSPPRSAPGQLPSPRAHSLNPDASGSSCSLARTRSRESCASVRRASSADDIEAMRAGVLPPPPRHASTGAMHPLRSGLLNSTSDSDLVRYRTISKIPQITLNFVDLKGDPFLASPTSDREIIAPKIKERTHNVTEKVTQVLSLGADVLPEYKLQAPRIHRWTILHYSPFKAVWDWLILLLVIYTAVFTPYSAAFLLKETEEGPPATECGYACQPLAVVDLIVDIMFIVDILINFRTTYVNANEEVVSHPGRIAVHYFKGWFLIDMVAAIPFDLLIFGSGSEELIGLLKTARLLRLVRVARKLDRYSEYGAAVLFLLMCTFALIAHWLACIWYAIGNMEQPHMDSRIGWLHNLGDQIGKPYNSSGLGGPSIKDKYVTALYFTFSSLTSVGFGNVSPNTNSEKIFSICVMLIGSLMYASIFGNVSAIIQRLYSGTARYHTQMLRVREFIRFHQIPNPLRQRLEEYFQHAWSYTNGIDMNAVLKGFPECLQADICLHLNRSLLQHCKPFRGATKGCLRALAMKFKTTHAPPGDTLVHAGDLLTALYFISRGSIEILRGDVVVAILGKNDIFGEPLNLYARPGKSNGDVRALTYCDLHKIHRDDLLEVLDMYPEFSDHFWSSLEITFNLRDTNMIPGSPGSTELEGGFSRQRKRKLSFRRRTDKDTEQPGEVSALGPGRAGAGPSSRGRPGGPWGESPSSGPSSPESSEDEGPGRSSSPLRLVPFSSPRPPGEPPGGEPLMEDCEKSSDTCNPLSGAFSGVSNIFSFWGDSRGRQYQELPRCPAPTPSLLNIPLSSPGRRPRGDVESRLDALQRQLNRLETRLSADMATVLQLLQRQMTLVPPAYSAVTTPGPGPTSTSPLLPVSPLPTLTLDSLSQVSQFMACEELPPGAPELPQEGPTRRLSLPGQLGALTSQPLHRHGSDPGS

SMILES | hERG current change (%, negative = inhibition) at 10uM [%]
CC(C)(C)OC(=O)COc1cc(F)ccc1[N+](=O)[O-] | -3.54
O=C(CN1CCCC1)Nc1ccc(Cl)cc1C(=O)c1ccccc1.O=C(O)C(=O)O | -46.8
O=C(COc1ccccc1)Nc1ccc([N+](=O)[O-])cc1 | 1.57
COc1ccc(/C=N/NC(=O)c2ccoc2C)cc1CN1CCN(c2ccc(F)cc2)CC1 | -76.8
O=C(Nc1cc([N+](=O)[O-])ccc1N1CCCC1)c1cccs1 | -65.4
OCC[n+]1c2ccccc2nc2ccc(N3CCOCC3)cc21.[O-][Cl+3]([O-])([O-])[O-] | 3.86
Cc1ccc(CN2CCN(CC(=O)O)C2=O)cc1 | 41.5
O=C(Nc1ccccc1)C1CC(=O)N(Cc2ccccc2)C1 (stereo not drawn) | 2.14
CCOC(=O)CNC(=O)c1cnn2cccnc12 | 2.78
CN1C(=O)C(C)(C)c2cc(S(=O)(=O)N3CCCC(C(=O)Nc4ccc(Cl)cc4)C3)ccc21 (stereo not drawn) | -9.27
CCN(CC)CCNC(=O)c1ccc(Sc2ccc(Cl)cc2)c(NC(C)=O)c1 | -61.7
CCOc1ccc(Cl)cc1CNCCCSc1nc(C)cc(C)n1.Cl | -59.6
O=C(CC1CCCC1)Nc1cc(S(=O)(=O)N2CCOCC2)ccc1O | 4.05
CN(C)CCN(C(=O)c1ccc(S(=O)(=O)N(C)c2ccccc2)cc1)c1nc2ccc(Cl)cc2s1.Cl | -13
C=CCN1CCN(C(=O)CCc2ccccc2)CC1 | 13.8
Cc1ccc(C(=O)N/C(=C\c2cn(C)c3ccccc23)C(=O)NCCCn2ccnc2)cc1 | -7.74
Cc1cc(C)c2sc(N(CCN(C)C)C(=O)c3cc(Cl)sc3Cl)nc2c1.Cl | 9.32
c1csc(CNc2ncnc3ccc(-c4ccoc4)cc23)c1 | -13.4
Cc1c(CCO)c(=O)[nH]n1C(=O)c1c(F)cccc1F | -1.76
Cl.N=c1sccn1CC(=O)Nc1cc(Cl)ccc1Oc1ccccc1 | -75.2

SMILES | hERG current change (%, negative = inhibition) at 10uM [%]
Cc1ccc(C(=O)N2CCCC(CCC(=O)N3CCN(c4ccccn4)CC3)C2)cc1C (stereo not drawn) | -34.9
O=C(N/N=C/c1ccc[nH]1)c1ccncc1 | 20.2
Cc1ccc(CN2CCN(CC(=O)N/N=C/c3ccccc3F)CC2)cc1 | -66.4
CCCc1cc(=O)[nH]c(SCC(=O)Nc2cc(C)on2)n1 | -70.9
Cc1nc2sccn2c1-c1csc(NCc2ccccc2)n1 | 6.86
CN(C(=O)c1nn(C)c2c1CSc1ccccc1-2)c1ccccc1Cl | 3.14
N#C/C(C(=O)N1CCOCC1)=c1/s/c(=C\c2ccccn2)c(=O)n1-c1ccccc1 | 17.6
COc1ccc(CNC(=O)C2CC(c3ccccc3[N+](=O)[O-])=NO2)cc1 (stereo not drawn) | -27.7
Cc1ccc2c(c1)NC(=O)C(CC(=O)NCCN(C)C)O2 (stereo not drawn) | -2.42
Cc1ccc(S(=O)(=O)Nc2ccccc2)cc1C(=O)N1CCCC1 | -4.95
Cc1cc(=O)oc2c(C)c(OCC(=O)N3CCN(c4ccc(F)cc4)CC3)ccc12 | -65.9
CCCC(C)(C)NC(=O)CCCCC(=O)NC(C)(C)CCC | -9.49
Cc1ccc(CNc2ncc(-c3ccccc3)n2C)o1.O=C(O)C(=O)O | -37
O=C(Nc1ccc(-c2noc(-c3cccs3)n2)cc1)c1cccnc1 | -3.79
COC(=O)c1[nH]c(C)c(/C(O)=C2\C(=O)C(=O)N(CCN(C)C)C2c2cc(OC)ccc2OC)c1C (stereo not drawn) | 13.6
Cc1cc(=O)oc2ccc(OCc3ccccc3)cc12 | 5.11
CCCCC[C@H](O)/C=C/C1=C(CCCCCCC(=O)O)C(=O)CC1 | 17.9
Cc1nc(CCNC(=O)Cc2ccc(F)cc2)cs1 | 18.9
CCOC(=O)c1ccc(NC(=S)NCCCN2CCN(C3CCCCC3)CC2)cc1 | -53.7
CCN1CCN(CCCNC(=O)c2cc3c(=O)oc4ccc(C)cc4c3s2)CC1 | -19.1

SMILES | hERG current change (%, negative = inhibition) at 10uM [%]
CC(=O)Oc1ccc2ccccc2c1C(NC(=O)Cc1ccccc1)c1ccccc1Cl (stereo not drawn) | 7.9
CN1CCN(c2ccc(S(=O)(=O)N3CCCCC3)cc2NC(=O)COc2ccc([N+](=O)[O-])cc2)CC1 | -34.3
O=C(/C=C\c1ccccc1OC(=O)c1ccccc1F)c1cc2ccccc2o1 | -3.12
COc1ccc(NC(=O)CSc2n[nH]c(-c3ccco3)n2)cc1 | -2.42
Cc1ccccc1NC(=O)CSc1ccc2nnc(-c3ccccn3)n2n1 | -23.8
CC(C)CCn1c(SCC(=O)Nc2ccccc2C(F)(F)F)nc2nccnc2c1=O | -21.6
O=C1NC(=O)N(c2ccccc2F)C(=O)/C1=C/c1ccc(Sc2nc3ccccc3[nH]2)o1 | -4.03
COC(=O)C(C)Oc1ccc2c3c(c(=O)oc2c1)CCCCC3 (stereo not drawn) | -59.2
Cc1c(C(=O)NCCN2CCOCC2)oc2ccc(Br)cc12 | -15
Cc1ccc(S(=O)(=O)CCC(=O)Nc2ccc(Br)cc2)cc1 | -7.37
COc1ccc(CN(C2CCCC2)S(=O)(=O)c2ccc(-n3cnnn3)c(OC)c2)cc1OC | -28.1
CC(C)CCCN1C(Nc2ccccc2)=NC[C@@H]1Cc1ccccc1 | -62.3
CCCCn1c(=NC(=O)c2ccco2)c(C(=O)OCC)cc2c(=O)n3ccccc3nc21 | -71.7
NC(=O)NC(=O)CSc1ccccc1 | 17.1
Cc1ccc2sc(N(CCCN(C)C)C(=O)c3ccc(S(=O)(=O)N(C)Cc4ccccc4)cc3)nc2c1C.Cl | -20
C=CCC(=O)N1CCCC(CO)(Cc2ccc(F)cc2F)C1 (stereo not drawn) | 0.892
Cc1cccc(N=CC=C2OC(C)(C)C(C)(C)O2)c1 | 3.43
CC12CCC(C/C1=N/O)C2(C)C (stereo not drawn) | 6.85
COC(=O)c1ccc(COc2ccc3ccc(=O)oc3c2)o1 | 8.66
O=C(NCCCN1CCCC1=O)c1ccc(Cl)c(S(=O)(=O)N2CCCCC2)c1 | -24.1
